Bioassay records (PubChem)
BH1578 lux ind: inducers of Vibrio cholerae quorum light production without autoinducers. AID 588436. 350,000 tested, 0.16% active. activation, % at 18.7 µM. V. cholerae BH1578 lux reporter, luminescence, 6 h; in the data active = activation mostly above about 9.7%, no sharp cut-off; inconclusive = no clear call, values can overlap the other calls; inactive = mostly below about 3.7%
MazF activator: increases E. coli MazEF RNase cleavage of RNA; 350,000 tested, 0.32% active; activation, % at 20 µM; FAM/BHQ RNA-DNA oligo cleavage fluorescence, 5 h; AID 504720; in the data active = activation above about 50%
Target sequence (P0AE70 whole entry, looked up): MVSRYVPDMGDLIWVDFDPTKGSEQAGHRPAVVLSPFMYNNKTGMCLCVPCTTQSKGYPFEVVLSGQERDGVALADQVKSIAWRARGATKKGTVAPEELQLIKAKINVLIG
BoNT-F LC inh: blocks Botulinum neurotoxin F light chain protease; Multiplex microsphere protease cleavage assay, flow cytometry; inhibition, % at 10 µM; 360,000 tested, 0.22% active; AID 588497; in the data active = inhibition above about 35%, passing the limit was not always enough; inconclusive = no clear call, values can overlap the other calls
Bead autofluor: compound fluorescence in toxin protease inhibitor counterscreen | compound autofluorescence counterscreen, microsphere flow cytometry; hits give high values | fluorescence intensity (test concentration not listed) | 360,000 tested, 3.1% active; in the data active = fluorescence intensity above about 16000; inconclusive = no clear call, values can overlap the other calls
BoNT-A LC inh2: BoNT A light chain protease inhibition. multiplex microsphere protease substrate cleavage, flow cytometry. AID 588499. inhibition, % at 10 µM. 360,000 tested, 0.17% active
Anthrax LF prot: inhibitors of Bacillus anthracis lethal factor protease; P15917; multiplex microsphere protease cleavage assay, LF; inhibition, % at 10 µM; 360,000 tested, 0.12% active; AID 588501
Hits are given with their value; 0 = inactive; ? = inconclusive; - = not tested or not shown; + = active, no number. Rows were chosen to be rich in hits. Some 3.9% of all compounds tested hit in one or more screens of this group. Rule as the data show it, unless noted: active = inhibition above about 30%; inconclusive = no clear call, values can overlap the other calls; inactive = below that.

SMILES | BH1578 lux ind | MazF activator | BoNT-F LC inh | Bead autofluor | BoNT-A LC inh2 | Anthrax LF prot
CCOC(=O)c1ccc(NC(=O)C2(c3ccc(OC)cc3)CCCC2)cc1 | 0 | 0 | 0 | 0 | 0 | 0
Cc1ccc2c(c1)CCCN2C(=O)c1cc(C)c(C)s1 | 0 | 0 | 0 | 0 | 0 | 0
CC(=O)Cc1ccccc1OCC(=O)O | 0 | 0 | 0 | 16749 | 0 | 0
Cc1ccc(C(=O)N2CCN(c3cnn(C)c(=O)c3Cl)CC2)cc1 | 0 | 0 | 0 | 0 | 0 | 0
O=C(Nc1ccccc1C(=O)O)c1cccc(NS(=O)(=O)c2ccc(Br)cc2)c1 | 0 | 0 | 0 | 0 | 0 | 0
CCCCCCCCNC(=O)CCNC(=O)c1ccc(C(C)(C)C)cc1 | 0 | 0 | 0 | 16679 | 0 | 0
CC1(Br)C(Sc2ccccc2[N+](=O)[O-])=Nc2ccccc21 (stereo not given) | - | - | 0 | 0 | 0 | 0
Cc1cc2oc(=O)cc(CN3CCN(C/C=C/c4ccccc4)CC3)c2cc1O | 0 | - | 0 | 23462 | 0 | 0
Cc1cccc(N/C(N)=N/c2nc(C)cc(=O)[nH]2)c1 | 0 | 0 | 0 | 0 | 0 | 0
CCn1c(SCC(=O)NC2=NCCS2)nnc1C(C)NC(=O)c1ccccc1Br (stereo not given) | 0 | 0 | 0 | 0 | 0 | 0
COn1c(-c2ccccc2)c(C=O)c2ccccc21 | 0 | 0 | ? | 37117 | 0 | 0
CCOc1cnc(-c2ccc(OC)cc2)o1 | 0 | 0 | 0 | 0 | 0 | 0
NS(=O)(=O)c1ccc(NC=C2C(=O)OC3(CCCCC3)OC2=O)cc1 | 0 | 0 | 0 | 16483 | 0 | 0
COc1cccc(CNC(=O)[C@@H]2CCCN2C(=O)[C@H]2CCCCN2C(=O)c2cccc(Cl)c2)c1 | - | - | 0 | 0 | 0 | 0
O=C(NC1CC1)c1ccc(C2SCC(=O)N2Cc2ccccc2)cc1 (stereo not given) | 0 | 0 | 0 | 0 | 0 | 0
CSC1=NC2(C[C@H]2c2ccccc2)C(=O)N1C (stereo not given in full) | 0 | 0 | 0 | 0 | 0 | 0
CCCc1cc(=O)n2c(nc3ccccc32)[nH]1 | 0 | 0 | 0 | 0 | 0 | 0
Cc1onc(-c2ccccc2Cl)c1C(=O)NCCn1c(C)cc2ccccc21 | 0 | 0 | 0 | 0 | 59.2 | 0
Cc1cccc(CSCc2ccc(C(=O)NCC3CCCO3)o2)c1 (stereo not given) | 0 | 0 | 0 | 0 | 0 | 0
CC1(C)S[C@@H]2C(C(=O)OCc3ccccc3)NC(=O)N2C1C(=O)OCc1ccccc1 (stereo not given in full) | 0 | 0 | 0 | 0 | 0 | 0
CCN(CC)CCCCOc1ccccc1OC | 0 | 0 | 0 | 20460 | 0 | 0
COc1cc2nc(C3CC3)n(NC(=O)c3ccc(F)cc3)c(=O)c2cc1OC | 0 | 0 | 0 | 24457 | ? | 0
C=CCn1c(O)c(C(C)=NCc2ccco2)c(=O)[nH]c1=O | 0 | 0 | 0 | 21930 | 0 | 0
O=C(NC1CCN(Cc2ccccc2)CC1)c1ccc(S(=O)(=O)NCc2ccco2)cc1 | 0 | 0 | 0 | 0 | 0 | 0
Cc1ccc(C)c2c1cc(C)c1nnc(SCc3ccccn3)n12 | 0 | 0 | 0 | 26246 | 0 | 0
SMILES | BH1578 lux ind | MazF activator | BoNT-F LC inh | Bead autofluor | BoNT-A LC inh2 | Anthrax LF prot
COc1ccc(C#Cc2c(-c3ccccc3)n(-c3ccccc3)c3ccc(CO)cc23)cc1 | 0 | 0 | 0 | 0 | 0 | 0
Cc1csc2nc(O)c(C(=O)NC3CCCCCC3)c(=O)n12 | 0 | 0 | 0 | 18119 | 0 | 0
CON=C1CCN(c2ncc(C(F)(F)F)cc2Cl)CC1 | 0 | 0 | 0 | 19907 | ? | 0
COc1ccc(NC(=O)CSc2nc(SC)ns2)cc1 | 0 | 0 | 0 | 0 | 0 | 0
NC(=O)c1ccc(NC(=O)COC(=O)c2ccc(Br)o2)cc1 | 0 | 0 | 0 | 0 | 0 | 0
OCC[C@@H]1C[C@H](O)[C@@H](O)[C@@]2(OCc3cc(C(F)(F)F)ccc32)O1 | 0 | 0 | 0 | 0 | 0 | 0
COc1ccc(C)cc1NC(=O)c1cc2ccccc2o1 | 0 | 0 | 0 | 23609 | ? | 0
CC(=O)Nc1cc(-c2cccc(F)c2)cn2c(-c3ccccc3)cnc12 | 0 | - | 0 | 0 | 0 | 0
CCOC(=O)C1CCCN(Cc2ccc(OCc3ccccc3)cc2)C1 (stereo not given) | 0 | 0 | ? | 0 | 0 | 0
O=C(Nc1ccc2ccccc2c1)c1nn(C23CC4CC(CC(C4)C2)C3)cc1Br | 0 | 0 | 0 | 23799 | 0 | 0
COC(=O)Cn1cc(/C=C2\C(=O)NC(=O)N(c3ccc(OC)cc3)C2=O)c2ccccc21 | 0 | 111 | 0 | 0 | 0 | 0
Cc1ccc(C(=O)Nc2ccc(CC(=O)O)cc2)o1 | 0 | 0 | 0 | 18362 | 0 | 0
Cc1ccc(C(=O)COC(=O)C2C3C=CC(C3)C2C(=O)OCC(=O)c2ccc(C)c(C)c2)cc1C (stereo not given) | 0 | 0 | 0 | 22921 | ? | 0
CCC(=O)N(CCC(c1ccco1)c1ccccc1OC)Cc1cccs1 (stereo not given) | 0 | 0 | 0 | 23755 | 0 | 0
COc1cc(/C=C2\C(=O)ON=C2c2ccccc2)cc(OC)c1OC | + | 0 | 0 | 0 | 0 | 0
CCOC(=O)N/N=C(/c1ccccc1)C1CCCCC1 | 0 | 0 | 0 | 0 | 0 | 0
O=C1SC(SCc2ccccc2)=N/C1=C\c1ccco1 | 0 | 0 | 0 | 23038 | 0 | 0
O=C(c1ccccc1)c1nn(-c2ccccc2)c2nnc(Cc3ccccc3)c(=O)n12 | 0 | 0 | 0 | 17139 | 0 | 0
CCC(=O)Nc1cc(SCCO)cc([N+](=O)[O-])c1 | 0 | 0 | 0 | 16916 | 0 | 0
Cc1ccc2nc(NC(=O)CCNS(=O)(=O)c3ccc(Br)s3)sc2c1 | 0 | 0 | 0 | 23058 | 0 | 0
CCc1c(C)sc(NC(=O)c2ccco2)c1C(=O)N1CCCCC1 | 0 | 0 | 0 | 22698 | 0 | 0
CC(=O)OC1CC(C)N(C(=O)c2ccccc2)c2ccc(C)cc21 (stereo not given) | 0 | 0 | 0 | 25080 | 0 | 0
OCCNc1nc(Nc2ccccc2)nc2ccccc12 | 16.7 | 0 | 0 | 0 | 0 | 0
COc1ccc(/C(O)=C/C(=O)C(=O)Nc2c(C)n(C)n(-c3ccccc3)c2=O)cc1 | 0 | 0 | 0 | 21666 | 0 | 0
Cc1nnc(SCC(=O)NCc2ccc3c(c2)OCO3)s1 | 0 | 0 | 0 | 0 | 0 | 0
SMILES | BH1578 lux ind | MazF activator | BoNT-F LC inh | Bead autofluor | BoNT-A LC inh2 | Anthrax LF prot
C(=Cc1c[nH]c2ccccc12)c1nccc2ccccc12 | 0 | 113.1 | 0 | 0 | 0 | 0
Cc1occc1-c1nc(-c2ccncc2)no1 | 0 | 0 | 0 | 21018 | 0 | 0
CC(=O)Nc1sc(C)c(C)c1C(=O)OCCOc1ccccc1 | 0 | 0 | 0 | 0 | 0 | 0
Cc1ccc(NC(=O)C2CCCN2C(=O)Oc2ccccc2)cc1C (stereo not given) | 0 | 0 | 0 | 17854 | 0 | 0
Cc1ccc(C(=O)Nc2ccccc2C(=O)O)cc1S(=O)(=O)NC1CCCCC1 | 0 | 0 | 0 | 0 | 0 | 0
COC(=O)c1nnn(CC(=O)NC(=O)Nc2cccc(Cl)c2C)c1C(=O)OC | 0 | 0 | 0 | 0 | 0 | 0
